Calls of active or inactive are those of the source.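 Rule for the calls, unless noted: active = primary screen hit whose calcium fluorescence ratio, in both repeats, exceeds the weak agonist control mean by 3 SD; inactive = the rest.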
These molecules were tested on TRPC4 (transient receptor potential cation channel C4 beta), mouse (assay: potentiation of DAMGO EC20 TRPC4 response – cell-based, second round, Fluo-4, HEK293 TRPC4beta/mu-opioid, 1 µM, confirmation (AID 2554;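 active = primary screen hit whose fluorescence ratio, in both repeats, exceeds the weak agonist control mean by 3 SD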)). Conditions: DAMGO EC20, Fluo-4 calcium flux, at 1 µM; hits give high values.
With Cc1nnc(Sc2cc(NCCCO)c([N+](=O)[O-])c3nonc23)s1 the outcome was “inactive”.
CCOC(=O)C1=NNC(C(=O)c2ccc(Cl)cc2)C1c1ccc(OC)cc1 (stereo unspecified) was tested, and the outcome was “inactive”.
In the case of CN1CCN(NC(=O)Nc2cc(Cl)cc(Cl)c2)CC1, the outcome is reported as “inactive”.
For Cc1ccc(C[n+]2cccc(-c3ccccc3)c2)c(C)c1, the outcome was “inactive”.
Cc1ccc(C(=O)C[n+]2cccc3cc(C)ccc32)cc1 was tested, and the outcome was “inactive”.
With COc1ccc(OC)c(NC(=O)COC(=O)Cc2ccc(-c3ccccc3)cc2)c1 the outcome was “inactive”.
With CC(C)c1ccc(C(C)NCCS(=O)(=O)c2ccc(Br)cc2)cc1 (stereo unspecified) the outcome was “inactive”.
With Cc1ccc(C)c(N(CC(=O)NC2CCCC2)C(=O)c2csnn2)c1 the outcome was “inactive”.
Cc1ccc(-n2c(N)cc(=O)nc2SCC(=O)N2CCN(c3ccccc3)CC2)cc1 was tested, and the outcome was “inactive”.
In the case of N=c1c(C(=O)NCC2CCCO2)cc2c(=O)n3ccccc3nc2n1Cc1ccc(Cl)cc1 (stereo unspecified), the outcome is reported as “inactive”.
For CN(CCNC(=O)c1ccc(/C=N/O)nc1)Cc1ccccc1, the potentiation was 18% (active).
For CCOC(=O)C1=C(CNCCc2ccc(Cl)cc2)NC(=O)NC1c1cccc([N+](=O)[O-])c1 (stereo unspecified), the outcome was “inactive”.
For O=C(NCC(c1ccco1)N1CCc2ccccc2C1)c1ccc(F)cc1 (stereo unspecified), the outcome was “inactive”.
With CCCc1c(-c2ccc(O)cc2)nn(-c2ccc(O)cc2)c1-c1ccc(O)cc1 the outcome was “inactive”.
For Cc1ccc(-c2c(C(=O)N/N=C/c3ccc(OC(C)C)cc3)nnn2-c2nonc2N)cc1, the outcome was “inactive”.
CCOC(=O)CSc1nc2ccccc2c(=O)n1C1CCCC1 was tested, and the outcome was “inactive”.
For CCN1C(=O)/C(=C/C=C2\N(CC)c3cc(S(=O)(=O)N(C)C)ccc3N2c2ccccc2)SC1=S, the outcome was “inactive”.
CCCCn1c(N)c(N(CCOC)C(=O)c2ccc(-c3ccc(C(C)=O)cc3)o2)c(=O)[nH]c1=O was tested, and the outcome was “inactive”.
In the case of CC(C)CN(C(=O)C1CC1)c1c(N)n(Cc2ccccc2)c(=O)[nH]c1=O, the outcome is reported as “inactive”.
In the case of CCOC(=O)CC(NS(=O)(=O)c1ccc(OC)c(C)c1)c1cccc([N+](=O)[O-])c1 (stereo unspecified), the outcome is reported as “inactive”.
For Clc1ccc2nc(CN3CCCc4ccccc43)cn2c1, the outcome was “inactive”.
With Cc1cc(Cl)ccc1OC(C)C(=O)Nc1ccccc1N1CCOCC1 (stereo unspecified) the outcome was “inactive”.

These molecules were tested on TRPC4 beta (transient receptor potential cation channel C4), mouse (assay: potentiation of DAMGO EC20 TRPC4 response – cell-based, Fluo-4, HEK293 TRPC4beta/mu-opioid, confirmation (AID 2555)). Conditions: DAMGO EC20, Fluo-4 calcium flux, at 10 µM; hits give high values.
With CCN1CCN(c2ccc(S(=O)(=O)N3CCCCC3)cc2NC(=O)c2cccc(OC(F)F)c2)CC1 the potentiation was 18% (active).
With Fc1ccc(CN2C3=NCCCN3c3ccccc32)cc1 the outcome was “inactive”.
With COc1ccc(-n2cc(CNCc3cnc4ccccn34)c(-c3cccc(F)c3)n2)cc1 the outcome was “inactive”.
In the case of N=c1c(C(=O)NCc2ccc(F)cc2)cc2c(=O)n3ccccc3nc2n1Cc1ccco1, the potentiation is reported as 17% (active).
O=C1CC2(CCN(S(=O)(=O)c3ccccc3F)CC2)Oc2ccccc21 was tested, and the potentiation was 21% (active).
For O=C1Cc2ccccc2Sc2c(OCCN3CCCCC3)cccc21, the outcome was “inactive”.
For C/C(CC(=O)NCc1ccc(Cl)cc1)=N\NC(=O)COc1ccc(C)cc1Br, the outcome was “inactive”.
In the case of CCCCNc1c(-c2ccc(SC(C)CC)c(OC)c2)nc2ccc(C)cn12 (stereo unspecified), the outcome is reported as “inactive”.
In the case of CCOC(=O)C1NN=C(C(=O)c2ccccc2)C1c1ccc(Cl)cc1 (stereo unspecified), the outcome is reported as “inactive”.
In the case of O=[N+]([O-])c1ccc(N2CCN(CCOc3nonc3-c3ccccc3)CC2)c(Cl)c1, the potentiation is reported as 34% (active).
COc1ccc(-c2cc(C(=O)N3CC(C)CC(C)C3)c3ccccc3n2)cc1 (stereo unspecified) was tested, and the outcome was “inactive”.
For COC(=O)c1cc(N2CCN(C)CC2)nc2ccccc12, the outcome was “inactive”.
COc1cc(C2c3c(-c4ccccc4)n[nH]c3C(=O)N2c2ccccc2)ccc1O (stereo unspecified) was tested, and the potentiation was 16% (active).
O=C(c1ccccc1)c1coc2ccc(O)c(CN3CCOCC3)c12 was tested, and the outcome was “inactive”.
With CN(C)S(=O)(=O)c1cccc(COC(=O)c2ccc(Cl)cc2O)c1 the potentiation was 21% (active).
For CCOC(=O)C1=C(C)N(c2ccccc2)C(=O)NC1c1cccc([N+](=O)[O-])c1 (stereo unspecified), the outcome was “inactive”.
In the case of Cc1cc(=O)oc2cc(NC(=S)NCc3ccccn3)ccc12, the outcome is reported as “inactive”.
Cc1nnc(Sc2cc(NCCCO)c([N+](=O)[O-])c3nonc23)s1 was tested, and the outcome was “inactive”.
In the case of CCOC(=O)C1=NNC(C(=O)c2ccc(Cl)cc2)C1c1ccc(OC)cc1 (stereo unspecified), the outcome is reported as “inactive”.
With CN1CCN(NC(=O)Nc2cc(Cl)cc(Cl)c2)CC1 the potentiation was 29% (active).
For Cc1ccc(C[n+]2cccc(-c3ccccc3)c2)c(C)c1, the outcome was “inactive”.
Cc1ccc(C(=O)C[n+]2cccc3cc(C)ccc32)cc1 was tested, and the outcome was “inactive”.
COc1ccc(OC)c(NC(=O)COC(=O)Cc2ccc(-c3ccccc3)cc2)c1 was tested, and the outcome was “inactive”.
For CC(C)c1ccc(C(C)NCCS(=O)(=O)c2ccc(Br)cc2)cc1 (stereo unspecified), the outcome was “inactive”.

Source: PubChem BioAssay
